Screening data as filed in PubChem BioAssay.
Compounds with a hit are over-represented: about 6.6% of the library has one in this group of screens.
KB-3-1 tox: kills parental KB-3-1 adenocarcinoma cells; AID 1347075; Potency, µM (highest dose often 46.1 µM), most hits filed as cytotoxic; 400,000 compounds, 1.4% hits; KB-3-1 viability, CellTiter-Glo ATP luminescence, 72 h; also: % is scaled to controls: 0 for no effect and ±100 for the full control effect; nearly all actives have a fitted effect of over 60% in size
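Cytotoxicity in the drug-sensitive parental line KB-3-1 was scored as loss of CellTiter-Glo luminescence following 72 h incubation with compound. Values come from curve fitting of normalized concentration-response data.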
MCF10A rerep: DNA re-replication induction in MCF 10a cells. MCF 10A DNA re-replication, Hoechst nuclear intensity, 48 h. Potency, µM (doses to about 46.1 µM), for inactives: top-dose activity, positive = re-replication, actives largely listed as activators. 350,000 compounds, 2.9% hits. AID 624296; also: % of control where 0% means no effect; nearly all actives have a fitted effect of over 50% in size
SW480 rerep: inducers of DNA re-replication in SW480 colon cancer cells | 340,000 compounds, 1.8% hits | SW480 DNA re-replication, Hoechst DNA content imaging, 48 h | Potency, µM (doses to about 46.1 µM), for inactives: at the top dose re-replication activation, most hits filed as activators; also: % of control where 0% means no effect; nearly all actives have a fitted effect of over 55% in size
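250 cells/well; 23 nL cpd via pin tool; 48 hr, 37 C, 5% CO2; Hoechst 40 min; imager read of total nuclear intensity, ex 405/em 500-530 nm.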
KB-V1 MDR tox: KB-V1 MDR subline cytotoxicity; KB-V1 MDR cells viability, CellTiter-Glo, 72 h; 400,000 compounds, 3.4% hits; AID 1347076; Potency, µM (doses to about 46.1 µM), actives largely listed as cytotoxic; also: % is scaled to controls: 0 for no effect and ±100 for the full control effect; nearly all actives have a fitted effect of over 60% in size
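Readout: CellTiter-Glo luminescence, 10 min after addition. Cells: KB-V1 MDR subline, 72 h at 37 degrees C with compound. Analysis: corrected, normalized data fitted to concentration-effect curves.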
RGS4 inh: blocks human RGS4-accelerated GTP hydrolysis; AID 504845; 390,000 compounds, 0.039% hits; P49798; Transcreener GDP fluorescence polarization, RGS4-accelerated GTP hydrolysis; Potency, µM (top dose mostly 114 µM), without a hit: top-dose activity change, negative = inhibition, usual class: inhibitors; also: % is scaled to controls: 0 for no effect and ±100 for the full control effect; nearly all actives have a fitted effect of over 75% in size
Target sequence (P49798 whole entry, looked up): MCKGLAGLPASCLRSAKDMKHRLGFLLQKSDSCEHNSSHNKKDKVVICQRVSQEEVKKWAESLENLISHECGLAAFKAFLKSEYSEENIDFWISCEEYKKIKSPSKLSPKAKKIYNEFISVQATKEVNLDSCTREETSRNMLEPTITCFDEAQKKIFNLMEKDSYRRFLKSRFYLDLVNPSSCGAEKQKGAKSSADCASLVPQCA
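MLSMR compounds (23 nl, pin-transferred) preincubated 10 min at room temperature with a 500nM (2x) first reagent, then RGS4 at 900nM (2x) plus Transcreener GDP mix added; fluorescence polarization (620/688 nm) read before and after 90 min at 30 °C.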
TSG101-PTAP inh: blocks PTAP/TSG101 interaction to inhibit HIV-1 budding. Q99816. Potency, µM (series often up to 115 µM), for inactives: at the highest dose activity change, negative = inhibition, actives largely listed as inhibitors. 340,000 tested, under 10 active. AID 493005. Fluorescence polarization, FITC-PTAP peptide / Tsg101 binding; active = well fitted inhibition curve with a large enough effect in the main read-out, with a control signal flat, not every such curve was filed as active; inconclusive = small, poorly fitted or top-dose-only effect, or effect the other way, or a change in a side signal; inactive = no such curve, though single readings can be large or run the other way; also: % of control where 0% means no effect
Target sequence (Q99816 whole entry, looked up): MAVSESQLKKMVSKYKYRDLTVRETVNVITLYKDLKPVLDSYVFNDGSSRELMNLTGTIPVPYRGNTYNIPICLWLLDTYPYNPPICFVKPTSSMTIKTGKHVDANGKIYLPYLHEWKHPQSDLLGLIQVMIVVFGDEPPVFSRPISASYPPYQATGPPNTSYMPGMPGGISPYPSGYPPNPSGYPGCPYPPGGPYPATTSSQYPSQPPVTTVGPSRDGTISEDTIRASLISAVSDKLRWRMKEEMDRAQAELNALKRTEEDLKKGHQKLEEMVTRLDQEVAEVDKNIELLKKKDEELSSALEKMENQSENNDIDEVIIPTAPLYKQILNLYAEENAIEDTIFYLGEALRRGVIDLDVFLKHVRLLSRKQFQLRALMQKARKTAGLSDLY
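Compounds were pin-transferred onto Tsg101 binding domain (10 uM final) in HEPES pH 7.5 buffer, then FITC-PTAP peptide was added at 50 nM final. After 20 min at RT, polarization reported peptide displacement across a qHTS concentration series.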
* = called active by the depositor; i = inactive; ? = inconclusive; · = no result given; ! = repeats disagree; [ ] = dose if it differs, or a comment. Unless noted, calls follow the shape of the dose curve; as a rule, active = well fitted curve in the direction sought with a large enough effect; inconclusive = small, poorly fitted or top-dose-only effect, or another doubt; inactive = no such curve, though single readings can be large; an effect the other way counts as inactive or inconclusive. Potency is read from the fitted curve at half-maximal effect.

SMILES | KB-3-1 tox | MCF10A rerep | SW480 rerep | KB-V1 MDR tox | RGS4 inh | TSG101-PTAP inh
COc1cc(NC(=O)CC(c2ccc(C)cc2)N2Cc3ccccc3C2=O)cc(OC)c1 (stereo unspecified) | i | · | · | ? | -16% | ·
N#CCCC1CCCC=C1N(Cc1ccccc1)C(=O)C(Cl)Cl (stereo unspecified) | i | 10µM* | 4% | ? | ? | -1%
CCCn1nc(C(=O)NC2CCCCCC2)c2ccccc2c1=O | i | 8% | 0% | 5.8µM* | -8% | 0%
COc1cc(NC(=O)CCC(=O)N2CCN(S(=O)(=O)c3ccc(C)cc3)CC2)cc(OC)c1 | i | 10% | 10% | 18µM* | -7% | 0%
CN(C)S(=O)(=O)c1cccc(NC(=O)CSc2nc3c(cc2C#N)C(=O)CC(C)(C)C3)c1 | 21µM* | 15µM* | 16µM* | 16µM* | -6% | -1%
COc1ccc(NC(=O)c2cc3c(=O)n(Cc4cccs4)ccc3nc2C)c(OC)c1 | i | · | · | i | -35% | ·
CCC(c1nnc(SCC(=O)NCCc2ccc(OC)c(OC)c2)n1Cc1ccccc1)N(C)C (stereo unspecified) | i | 0.65µM* | -5% | i | 9% | 2%
O=c1[nH]c2c(-c3nc(-c4ccc(Cl)cc4)cs3)c(O)cn2c2ccccc12 | ? | · | · | i | · | ·
O=C(NCCS(=O)(=O)N1CCCC1)c1ccccc1 | i | 0% | -222% | i | -2% | -6%
COc1ccccc1CNC(=O)C(Cc1c[nH]c2ccccc12)NC(=O)OCc1ccccc1 (stereo unspecified) | ? | 18% | 2% | 18µM* | -30% | 2%
COc1ccccc1CN1C(=O)CN(C2CCCC2)C(=O)C1c1ccc(F)cc1 (stereo unspecified) | i | -7% | 18% | 3.7µM* | 40% | ·
COc1ccc(-c2ccnc3nc(Sc4ncc(C(F)(F)F)cc4Cl)nn23)cc1 | i | -2% | 6% | 15µM* | -24% | -7%
CCOC(=O)c1oc2ccc(S(=O)(=O)n3nc(-c4cc(OC)cc(OC)c4)cc3N)cc2c1C | i | · | · | i | -7% | ·
Cc1nc2c(ccc3nc(NC(=O)Cc4cccc5ccccc45)sc32)s1 | i | ? | 12% | i | -13% | 1%
COC(=O)c1ccc(NC(=O)CC2C(=O)N(c3ccccc3)C(=O)N2Cc2cccs2)cc1 (stereo unspecified) | · | · | · | · | -5% | ·
COc1ccccc1CN1C[C@@H]2C[C@@H](c3ccc(C)c(C)c3)N3CCC[C@@]23C1=O | i | -8% | 4.1µM* | i | -48% | 0%
CCN=C1S/C(=C/c2ccc(-c3ccc(F)cc3)o2)C(=O)N1CC | i | 8.2µM* | ? | i | -16% | -5%
Cc1cc(C)n(-c2nc3ccccc3c(=O)n2OCC#N)n1 | ? | ? | 16µM* | ? | 4% | -4%
Cc1ccc(C)c(N2CCN(C(=O)CCNC(=O)Cn3ccc4ccccc4c3=O)CC2)c1 | i | -1% | -5% | 6.5µM* | -9% | 5%
Cc1cc(N2CCN(C)CC2)nc2ccc(NC(=O)c3ccc(Br)o3)cc12 | ? | 12% | -12% | ? | 13% | -8%
Cc1ccc(C)c(C(=O)C[n+]2cccc(Br)c2)c1 | ? | · | · | i | · | ·
O=C(Nc1ccccc1C(=O)N/N=C/c1ccc(F)cc1)c1ccccc1Br | i | 4% | -10% | 26µM* | 27% | ·
CC(C)N(C(=O)CN(C#N)c1nc(N(C)C)nc(N(C)C)n1)c1ccccc1 | i | -8% | -6% | 6.5µM* | -19% | 1%
S=c1[nH]c(=S)c2[nH]cnc2[nH]1 | ? | · | · | i | ? | ·
CC(C)c1ccccc1-n1c(SCc2cc(=O)oc3ccc4ccccc4c23)nnc1-c1cccnc1 | ? | 19% | · | 21µM* | -11% | 1%
SMILES | KB-3-1 tox | MCF10A rerep | SW480 rerep | KB-V1 MDR tox | RGS4 inh | TSG101-PTAP inh
COc1ccc(OCc2ccc(-c3nc(C#N)c(N4CCC(C)CC4)o3)o2)cc1 | ? | · | · | i | 7% | ·
CSc1nc(NCc2ccco2)c2ccccc2n1 | ? | 1% | -33% | 12µM* | -3%[11.4 µM] | -4%
CCOC(=O)c1c(NC(=O)CSc2nnc(C)s2)sc2c1CCCCC2 | i | 4% | -7% | i | -29% | -2%
COc1ccc(C(OC(=O)c2c(C)noc2C)C(=O)NC2CCCC2)cc1 (stereo unspecified) | i | -6% | -10% | 5.2µM* | 8% | -6%
C=CCn1c(SCC(=O)c2ccccc2)nnc1-c1cc2ccccc2o1 | i | 16% | -4% | ? | -41% | 0%
COc1ccc(Nc2nc3ccccc3nc2NS(=O)(=O)c2cccs2)cc1 | i | ? | -9% | i | 1% | -6%
CN(C)N1C(N)=C(C#N)C(c2cccc3ccccc23)C2=C1CC(c1ccccc1)CC2=O (stereo unspecified) | 13µM* | 15µM* | ? | 21µM* | 15% | -1%
CCC(C)C(=O)OC1CCC=C2C=CC(C)C(CCC3CC(O)CC(=O)O3)C21 (stereo unspecified) | 13µM* | 21% | ? | 18µM* | -24% | -1%
CCCN1CNc2c(c(=O)[nH]c(=S)n2CCc2ccc(C)c(C)c2)C1 | · | · | · | · | -28% | ·
CCN(CC)S(=O)(=O)c1cccc(C(=O)NCC2CCCO2)c1 (stereo unspecified) | i | 23µM* | ? | i | -6% | -4%
C=CCn1c(SCc2ccc(C(=O)Nc3ccccc3)cc2)nnc1-c1ccccc1 | i | 2% | 0% | 2.6µM* | -27% | -9%
CN1c2ccccc2N(C)C1c1ccc2c(c1)OCO2 | 5.8µM* | 0% | 1% | i | -10% | -1%
Cc1noc(C)c1COc1ccc(C(=O)NNC(=O)c2ccccc2F)cc1 | ? | 10% | 12µM* | i | 8% | -7%
CCOc1ccc(C(=O)NCC(=O)NCCSc2ccc(Br)cc2)cc1OCC | i | 2% | -6% | 3.7µM* | ? | -3%
COc1ccccc1NC(=S)N(Cc1ccco1)Cc1cc2cc(C)ccc2[nH]c1=O | 1.8µM* | ? | ? | ? | ? | 0%
NC(N)=N/N=C/c1ccc2cccc(OCc3ccccc3)c2n1 | 16µM* | ? | -2%[9.22 µM] | i | 16% | 1%
CCn1c(C)c(CS(=O)(=O)c2ccccc2)[nH]c1=O | i | 7.3µM* | 8.2µM* | i | -48% | -2%
Cc1ccc(Cn2nc(C)c(NC(=O)c3cc(-c4ccco4)on3)c2C)cc1 | ? | ? | 2% | i | -10% | 5%
